# Source: a collection of fitness landscapes (doi:10.1016/j.celrep.2020.107928)
# Over roughly 81,000 sequences, “one-hybrid fitness for binding NBS DNA” has its median near -0.1; the highest 2% begin near 0.36. The full list was thinned out, with the highest values kept by preference.
# B1: Caulobacter ParB omega fusion; a variant is named by its letters at X, in order, B8GW30 (parent)
# chain: MESVVVGEPGMSEGRRGLGRGLSALLGEVDAAPAQAPGEQLGGSREAPIEILQRNPDQPRRTFREEDLEDLSNSIREKGVLQPILVRPSPDTAGEYQIVAGERAWRAAQRAGLKTVPIMVRELDDLAVLEIGIIENVQRADLNVLEEALSYKVLMEKFERTQENIAQTIGKSXSHVANXMRLLXLPDEVQSYLVSGELTAXHARAIAAAADPVALAKQIIEGGLSVRETEALARKAPNLSAGKSKGGRPPRVKDTDTQALESDLSSVLGLDVSIDHRGSTGTLTITYATLEQLDDLCNRLTRGI
# Variants of: B1
# Assay: one-hybrid fitness for binding NBS DNA (the Noc-binding site; scaled: cognate 1, non-cognate 0); higher = stronger binding
# Conditions: with NBS DNA site
# Summary of the method: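 On M9-minus-histidine containing 0.1 mM IPTG and 5 mM 3-AT, E. coli USO cells with a HIS3 reporter, site 19 bp from the promoter, grew 48 hours at 37°C to select Caulobacter ParB libraries randomised at four specificity codons. Plasmids from before and after were Illumina-sequenced, with three replicate libraries pooled and variants under 10 reads left out. Fitness is the log change in variant-to-wild-type read ratio, rescaled against cognate and non-cognate.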
row,Variant,one-hybrid fitness for binding NBS DNA
1,SHRM,≤ 0.2
2,SFTP,≤ 0.2
3,GMTV,≤ 0.2
4,AWKC,≤ 0.2
5,HLVG,≤ 0.2
6,QNYP,≤ 0.2
7,MSYR,≤ 0.2
8,KGQY,≤ 0.2
9,LHCR,≤ 0.2
10,RKVV,≤ 0.2
11,RPMF,≤ 0.2
12,YCQV,≤ 0.2
13,FVKY,≤ 0.2
14,QCHQ,0.269
15,QSHC,≤ 0.2
16,QCHG,≤ 0.2
17,QSHM,≤ 0.2
18,QPHG,≤ 0.2
19,QRHQ,0.431
20,QCHM,≤ 0.2
21,QRHM,0.438

row,Variant,one-hybrid fitness for binding NBS DNA
1,QCHC,0.238
2,QRHC,0.437
3,QSHQ,≤ 0.2
4,QRHG,0.403
5,TMAD,≤ 0.2
6,KMQL,≤ 0.2
7,QRHI,0.358
8,QPHH,≤ 0.2
9,QRHF,0.347
10,QCHH,0.333
11,QRHH,0.61
12,QRHD,0.294
13,QRHN,0.437
14,QRHP,0.303
15,QRHS,0.718
16,ATVR,≤ 0.2
17,ASPP,≤ 0.2
18,AERS,≤ 0.2
19,AVLE,≤ 0.2
20,HTYV,≤ 0.2
21,WTPE,≤ 0.2

row,Variant,one-hybrid fitness for binding NBS DNA
1,PKNM,≤ 0.2
2,VQKH,≤ 0.2
3,SIHM,≤ 0.2
4,DQIS,≤ 0.2
5,AINC,≤ 0.2
6,PFAM,≤ 0.2
7,ERKR,0.275
8,RRKR,0.929
9,REKR,0.228
10,RRVR,0.699
11,NEMS,≤ 0.2
12,SEDT,≤ 0.2
13,RTFF,≤ 0.2
14,RNEV,0.385
15,RRVV,0.229
16,RCNV,≤ 0.2
17,RRYV,0.254
18,RCKV,0.23
19,RRRV,0.655
20,RRDV,0.223
21,RNYV,≤ 0.2

row,Variant,one-hybrid fitness for binding NBS DNA
1,RRNV,0.456
2,RRKV,0.694
3,RCRV,0.257
4,RCEV,≤ 0.2
5,AVRK,≤ 0.2
6,KHMG,≤ 0.2
7,LTMT,≤ 0.2
8,MTLT,≤ 0.2
9,VSMY,≤ 0.2
10,WPTG,≤ 0.2
11,TWNS,≤ 0.2
12,VPYS,≤ 0.2
13,QQKW,0.382
14,QQDW,≤ 0.2
15,QQVW,≤ 0.2
16,QQYW,≤ 0.2
17,QQRW,0.373
18,QQFW,≤ 0.2
19,PDLF,≤ 0.2
20,GASG,≤ 0.2
21,IEFV,≤ 0.2
